# Reference: article PMC4336329 (PLoS ONE, 2015)
# Hit rate of the full screen: of about 310,000 compounds, about 14,000 (4.5%) showed an effect of 50% or more. Effects have a minus sign here. The sample as a whole holds a higher share of strong results than the screen did.
# Target: human ether-à-go-go-related gene (hERG) potassium channel (human, UniProt Q12809)
# Assay: primary screen, population patch clamp on CHO cells stably expressing hERG; higher = less effect of the substance
# 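Also: peak tail current of the secondary pulse compared with the same well before compound.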
# human ether-à-go-go-related gene (hERG) potassium channel, sequence (Q12809 whole entry, looked up): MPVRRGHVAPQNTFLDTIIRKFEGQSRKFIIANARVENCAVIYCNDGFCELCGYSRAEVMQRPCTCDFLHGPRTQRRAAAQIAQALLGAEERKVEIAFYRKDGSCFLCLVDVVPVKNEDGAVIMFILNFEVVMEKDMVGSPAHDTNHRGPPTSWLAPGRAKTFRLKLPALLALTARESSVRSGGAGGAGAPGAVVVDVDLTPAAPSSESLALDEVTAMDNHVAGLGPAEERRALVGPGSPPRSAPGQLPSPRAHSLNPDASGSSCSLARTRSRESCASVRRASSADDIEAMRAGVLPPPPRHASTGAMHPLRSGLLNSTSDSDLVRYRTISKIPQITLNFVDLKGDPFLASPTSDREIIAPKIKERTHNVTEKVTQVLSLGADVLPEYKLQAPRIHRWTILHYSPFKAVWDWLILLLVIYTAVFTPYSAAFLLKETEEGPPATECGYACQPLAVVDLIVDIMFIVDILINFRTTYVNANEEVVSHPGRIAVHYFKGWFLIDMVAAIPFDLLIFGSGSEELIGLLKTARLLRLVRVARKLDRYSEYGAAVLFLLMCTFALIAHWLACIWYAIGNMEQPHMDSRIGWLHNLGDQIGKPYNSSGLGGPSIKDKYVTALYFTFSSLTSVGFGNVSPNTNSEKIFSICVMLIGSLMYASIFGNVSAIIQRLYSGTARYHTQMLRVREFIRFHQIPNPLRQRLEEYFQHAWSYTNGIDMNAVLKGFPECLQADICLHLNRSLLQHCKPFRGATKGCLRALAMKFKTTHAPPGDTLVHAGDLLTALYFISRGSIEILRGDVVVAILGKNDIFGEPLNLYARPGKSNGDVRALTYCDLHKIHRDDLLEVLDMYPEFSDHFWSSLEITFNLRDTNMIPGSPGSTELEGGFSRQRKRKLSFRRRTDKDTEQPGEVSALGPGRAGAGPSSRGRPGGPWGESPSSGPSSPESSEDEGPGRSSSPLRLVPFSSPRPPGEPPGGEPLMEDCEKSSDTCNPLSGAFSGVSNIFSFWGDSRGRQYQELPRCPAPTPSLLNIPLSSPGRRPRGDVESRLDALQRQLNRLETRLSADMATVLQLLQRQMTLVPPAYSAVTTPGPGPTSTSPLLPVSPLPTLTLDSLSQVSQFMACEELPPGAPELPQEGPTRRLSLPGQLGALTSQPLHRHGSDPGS
row,SMILES,"hERG current change (%, negative = inhibition) at 10uM [%]"
1,CCC(NC(=O)NCCCn1ccnc1)(C(F)(F)F)C(F)(F)F,8.18
2,CSc1ncccc1C(=O)Nc1ccc(S(=O)(=O)N2CCCC2)cc1,-16.6
3,CCN(CC)C(=O)C1CCCN(Cc2ccc3c(c2)OCO3)C1 (stereo not drawn),10
4,O=C(NCC1CCCO1)c1ccc[nH]1 (stereo not drawn),12.3
5,Cc1nn(C)c(C)c1S(=O)(=O)N(CC(=O)NC1CCCCCC1)c1ccc(C(C)C)cc1,-10.4
6,Cc1c(C)n(Cc2ccccc2)c2ncnc(NCCCN(C)C)c12,-28.4
7,O=C(NCCN1CCN(C(=O)c2cccs2)CC1)c1cccs1,-35.8
8,Cc1nc(-c2ccc(NC(=O)Cc3ccccc3)cc2)cs1,21.1
9,O=C(N/N=C/c1ccc(Cl)cc1Cl)C(=O)NC1CC1,17.4
10,CCCCOc1ccc(C(=S)N2CCC(C(N)=O)CC2)cc1,6.67
11,CC1CCCC(C)N1CCCNC(=O)C1CCCN(c2ncnc3c2nc2n3CCCCC2)C1 (stereo not drawn),8.21
12,O=C(O)c1ccc(/C=N/Nc2nc(N3CCCCC3)nc(N3CCCCC3)n2)cc1,18.4
13,CCCC(=O)N1CCN(c2ccc(NC(=S)NC(=O)c3cccc(C)c3)cc2)CC1,-18.3
14,O=C(COC(=O)c1cc([N+](=O)[O-])ccc1N1CCOCC1)c1ccc(F)cc1,-55.9
15,CC(=O)N1CCN(c2nc(C)nc3sc4c(c23)CCC(C)C4)CC1 (stereo not drawn),-19.3
16,NCCCN1CCN(c2ccccc2)CC1,-8.45
17,CCCC(c1nnnn1Cc1ccccc1)N1CCC(C(N)=O)CC1.Cl (stereo not drawn),-3.44
18,O=C(CN1CCN(c2ccccc2)CC1)Nc1cccc(C(F)(F)F)c1,2
19,CCCN(CCC(=O)Nc1cc(OC)cc(OC)c1)CC1CC1.Cl,-12.1
20,O=C(NCc1ccco1)c1cccc(F)c1,6.59
21,Cc1nonc1OCC(C)(COc1nonc1C)NC(=O)c1ccc(Cl)cc1,-61.1

row,SMILES,"hERG current change (%, negative = inhibition) at 10uM [%]"
1,CCCCNCc1nc2ccccc2c(=O)[nH]1.Cl,5.81
2,O=C(CSc1n[nH]c(=O)n1-c1cccnc1)N1CCOCC1,12
3,N#Cc1nc(-c2ccco2)oc1NCCCn1ccnc1,-19.7
4,Cc1cc(OCC(=O)NCc2ccccn2)cc(C)c1Br,-69.4
5,O=C(CSc1nnc(-c2ccccc2Br)o1)Nc1nncs1,-57.9
6,COc1ccc(CCN(C)Cc2c(O)ccc3ccccc23)cc1OC,-74
7,COc1cccc(C(=O)C2CCCN(Cc3ccc4nonc4c3)C2)c1 (stereo not drawn),-48.5
8,CCCCOC(=O)c1nc(Cl)c(Cl)c(N)c1Cl,-0.0656
9,COc1ccc(C(=O)NCCc2ccc(Cl)cc2)cc1S(=O)(=O)N1CCCCC1C (stereo not drawn),-52.3
10,COc1ccc(OC(C)C(=O)Nc2ccc([N+](=O)[O-])cc2)cc1 (stereo not drawn),3.6
11,CCc1ccc(NC(=O)C2CCC(CNC(=O)[C@@H]3Cc4ccccc4CN3)CC2)cc1 (stereo partly drawn),4.23
12,CCOC(=O)C1CCCN(C(=O)c2ccc([N+](=O)[O-])cc2)C1 (stereo not drawn),-14.4
13,Cc1cc(N2CCOCC2)n2nc(-c3cccc(F)c3)cc2n1,0.119
14,Cn1c(-c2ccccc2)cnc1SCc1nc2ccccc2c(=O)[nH]1,-59.9
15,CCN1CCN(CCCNC(=O)c2ccc3c(Cl)c4c(nc3c2)CCCC4)CC1,-46.8
16,COCCCNC(=O)c1ccc(CS(=O)(=O)c2ccc(OC)cc2)o1,5.86
17,CCS(=O)(=O)c1nc(S(=O)(=O)c2ccc(C)cc2)c(N2CCC3(CC2)OCCO3)s1,-35.4
18,COCCn1nnnc1CN1CCC(Cc2ccccc2)CC1.Cl,-3.18
19,Cn1c2ccccc2c2c(C(=O)O)cn(C3CCCC3)c(=O)c21,7.78
20,COc1ccc(CN2C3CCCC2CC(NC(=O)Nc2cccc(C)c2)C3)cc1 (stereo not drawn),-75.3
21,CC1=Nc2ccccc2/C1=C/c1sc(=N)n(-c2nccs2)c1O,10.5

row,SMILES,"hERG current change (%, negative = inhibition) at 10uM [%]"
1,CCOC(=O)c1c(-c2ccc(-c3ccccc3)cc2)csc1NC(=O)CCN1CCOCC1,13.8
2,Cc1ccc(-c2nnc(N3CCOCC3)c3ccccc23)cc1S(N)(=O)=O,17.3
3,CCN(C(=O)COC(=O)c1cc(-c2cccc3ccccc23)nc2ccccc12)C1CCS(=O)(=O)C1 (stereo not drawn),-6.23
4,c1ccc(-c2oc3ncnc(NCCN4CCOCC4)c3c2-c2ccccc2)cc1,-21.3
5,CCc1ccc(OCC(O)CN2CCN(c3ccccn3)CC2)cc1.Cl (stereo not drawn),-67.4
6,CCC1CCCCN1CCCNC(=O)c1ccc2nc(N3CCC(C)CC3)sc2c1 (stereo not drawn),-64.5
7,COc1cc(NC(=O)C2CCCO2)c(OC)cc1NC(=O)c1ccccc1 (stereo not drawn),8.17
8,COc1ccc(CNC(=O)CCCn2nc(C)n3c(cc4sccc43)c2=O)cc1,-1.61
9,CCOC(=O)C1(Cc2ccccc2)CCN(Cc2cc(OC)c3c(c2)OCO3)CC1,-60.7
10,COc1ccc(CCN(C)C(=S)Nc2ccc(SC(F)F)cc2)cc1OC,-74.7
11,C[C@]12CC[C@@H](O)C[C@H]1CC[C@@H]1[C@@H]2CC[C@]2(C)C(=O)CC[C@@H]12,-3.43
12,N#C/C(=C\c1cccc(OCC(=O)O)c1)c1nc2ccccc2[nH]1,19.6
13,CN1C(=O)C(=Cc2coc3ccccc3c2=O)C(=O)N(C)C1=O,2.32
14,CCCn1cc(CN2CCC(n3nccc3NC(=O)c3ccccc3)CC2)c(C)n1,-11
15,Nc1nc(SCCO)[nH]c(=O)c1NC(=O)c1ccc(Br)o1,23.8
16,CC(C)CCC(O)(CCC(C)C)C(=O)NNc1ccccc1,-0.649
17,O=C(CCc1ccccc1)NNC(=O)C1CCCCC1,-2.12
18,CN1C(=O)/C(=C/c2cccn2-c2ccc3ccccc3c2)C(=O)NC1=S,12.2
19,CS(=O)(=O)c1ccc(Cl)c(NC(=O)COC(=O)c2ccc(-n3cnnn3)cc2)c1,-7.82
20,CCc1noc(C)c1C(=O)OCC(=O)NCc1ccccc1,2.29
21,CCn1c2ccccc2c2cc(/C=N/n3cnnc3)ccc21,-13.4

row,SMILES,"hERG current change (%, negative = inhibition) at 10uM [%]"
1,COc1ccc(CNCCc2ccc3c(c2)OCO3)cc1Br.O=C(O)C(=O)O,-50.5
2,O=C(NCc1ccc(Cl)c(Cl)c1)c1ccc2c(c1)OCO2,-10.7
3,Cc1ccc(NC(C)C(=O)N/N=C/c2ccc([N+](=O)[O-])s2)cc1 (stereo not drawn),8.3
4,COC(=O)c1cc(Br)c(=O)n(-c2ccc(OC)cc2)c1,-0.31
5,Cc1c(CCC(=O)O)c(=O)oc2cc3occ(-c4ccc(Cl)cc4)c3cc12,21.7
6,NNC(=O)c1sc2nc(N3CCOCC3)c3c(c2c1N)CCCC3,11
7,Cc1ccccc1C(=O)NC(=S)NCCC1=CCCCC1,13.4
8,O=C(C[n+]1ccc(C(=O)N/N=C/c2ccc(OCc3ccccc3)cc2)cc1)c1ccccc1.[Br-],1.3
9,Cc1cccc(NC(=S)N2CCN(S(=O)(=O)c3ccc(F)cc3)CC2)c1,16.7
10,CCc1ccc2[nH]c(=O)c(CN(Cc3ccccc3OC)C(=O)Nc3ccccc3OC)cc2c1,3.47
11,CCOCC(=O)Nc1ccc(S(=O)(=O)NCCc2ccccc2)cc1,-22.9
12,CCCn1c(SCC(=O)Nc2c(C)cccc2CC)nnc1C(C)C,3.71
13,O=C(NN1C(=O)c2ccccc2NC1c1ccoc1)c1ccc([N+](=O)[O-])cc1 (stereo not drawn),-41.8
14,CC1CCN(S(=O)(=O)c2ccc(NC(=O)CN3CCN(c4ccccc4)CC3)cc2)CC1,-58.2
15,COc1ccc(S(=O)(=O)Cc2ccc(C(=O)N3CCN(c4ccccc4F)CC3)o2)cc1,-52.8
16,Cc1ccc(OCCCCNC(C)c2ccccc2)c(C)c1 (stereo not drawn),2.1
17,C=CCN(CC=C)S(=O)(=O)c1ccc(NC(=S)NC(=O)/C=C/c2ccc(C)cc2)cc1,6.12
18,COc1cc(/C=C/C(=O)OCC(=O)NC2CCS(=O)(=O)C2)ccc1OC(F)F (stereo not drawn),-14
19,COc1ccc(CCN(C)C2CCCN(S(C)(=O)=O)C2)cc1OC (stereo not drawn),-4.36
20,Cc1ccc(OCC(O)CN2CCN(CC(O)COc3ccc(C)cc3Cl)CC2)c(Cl)c1 (stereo not drawn),-24.3
21,Cn1c(CNc2ccccc2)nc2ccccc21,4.27
